For test [1], the target named is Transient receptor potential cation channel subfamily V member 1 (Homo sapiens) (UniProt Q8NER1). Briefly: HTS Assay for Compounds that Act as Enhancers of the Vanilloid Receptor 1 (AID 488979). Further: 0% is about no effect. The method in brief:
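Calcium influx kinetics via Fluo-8 (480/520 nm) in TRPV1-expressing cells, 2000/well cultured overnight at 35.5C. Compound-alone read 3 min (agonist phase), followed by EC20 capsaicin challenge for 2 min (enhancer phase).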

Test [2] has as its target Thyrotropin receptor (Homo sapiens) (UniProt P16473). The experiment in a line: qHTS Assay for Antagonists of the Thyroid Stimulating Hormone Receptor (AID 488980). Further: series mostly up to about 58 µM; 0% is about no effect. The method in brief:
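TSHR-transfected HEK293 cells (2000/well) in HEPES-buffered HBSS with 70 uM RO 20-1724 were stimulated with 4 nM TSH (EC80, final) in the presence of compound. cAMP was measured by HTRF competition after lysis and 30 min at RT.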

The target of test [3] is D(1A) dopamine receptor (Homo sapiens) (UniProt P21728). The experiment in a line: HTS Assay for Allosteric Agonists of the Human D1 Dopamine Receptor: Primary Screen for Agonists (AID 488981). Further: potency means the concentration at half of the fitted maximal effect. On activation: 0% is about no effect. In a few lines:
(§1)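 Calcium flux in an inducible, force-coupled HEK293 Trex D1 line (overnight at 30 C): agonist mode is the 180 s kinetic read after compound; potentiator mode is the following 180 s read after dopamine at EC20.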

The target is the same in test [4]. The experiment in a line: HTS Assay for Allosteric Agonists of the Human D1 Dopamine Receptor: Primary Screen for Potentiators (AID 488982). Further: potency means the concentration at half of the fitted maximal effect. In a few lines:
as §1

Test [5] has the same target. Briefly: HTS Assay for Allosteric Agonists of the Human D1 Dopamine Receptor: Primary Screen for Antagonists (AID 488983).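 Further: calcium flux response to an EC80 dopamine challenge measured with no-wash dye; on the % scale 0 is the no-effect control and ±100 the full control effect; nearly all actives have a fitted effect of over 65% in size.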 The method in brief: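 Calcium-flux read-out in inducible HEK293 T-REx cells expressing D1, dye-loaded 30–90 min at room temperature. Kinetic reads: 180 s after compound (agonist phase), then 180 s after an EC80 dopamine challenge.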
A short description of test [6]: Validation screen for small molecules that induce genotoxicity in human embryonic kidney (HEK293T) cells expressing luciferase-tagged ELG1 (AID 493106). Further: 0% is about no effect. The method in brief:
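ELG1-luciferase reporter readout (ONE-Glo, 30 min, room temperature) after 16 hr compound treatment at 37 °C of HEK293T cells at 2,000 per well. Rising luminescence flags genotoxic stress.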

Test [7] deals with Thyrotropin-releasing hormone receptor (Homo sapiens) (UniProt P34981). Briefly: qHTS for Small Molecule Agonists and Allosteric Enhancers of Human TRH Receptor: Validation Screen for Agonists (AID 493127;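 active means calcium activation more than 3 SD above the typical response in the agonist read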;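 further: intracellular calcium rise by fluo-8 fluorescence before TRH EC20 addition; 0% is about no effect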). Particulars: TRH receptor agonist cell assay; at 2 µM; stronger effect = higher value. The method in brief: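 Compound-evoked intracellular calcium release in fluo-8-loaded TRHR cells, read kinetically on FDSS (Ex 480/Em 530, 1 s/cycle) after 23 nL pintool transfer. Agonist phase preceded 10 nM TRH EC20 addition.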

Test [8] can be described thus: Nrf2 qHTS screen for inhibitors: Validation (AID 493153; active means well fitted inhibition curve with a large enough effect in the main read-out, with a control signal flat, not every such curve was filed as active). Particulars: Potency: luciferase luminescence; viability change: measured here: cytotoxicity max response. In a few lines:
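Concentration-response on A549 ARE_Fluc reporter cells exposed 18-24 h at 37 C, 5% CO2. Cytotoxicity read first by CellTiter-Fluor fluorescence (Ex 405/Em 525), then Nrf2 inhibition by BugLite luminescence after 15 min.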

The nature of test [9]: qHTS for Inhibitors of Cell Surface uPA Generation: Validation Assay (AID 493164).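 Further: RAW 264.7 macrophage cells exposed to compound for 18 h; 0% is about no effect.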 The method in brief: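 ATP-Lite luminescence read-out: ATP remains high when uPA activity-dependent LF translocation into the cytoplasm is blocked. RAW 264.7 cells, 18 h compound exposure at 37 C; 7-point titration, 2.45 nM to 38.3 uM final.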
The target of test [10] is Galactokinase (Homo sapiens) (UniProt P51570). Briefly: qHTS Validation Assay for Inhibitors of Human Galactokinase (GALK) (AID 493189). Further: 0% is about no effect. The method in brief:
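GALK (5 nM) with 35 uM ATP and 100 uM galactose in HEPES pH 8.0 with MgCl2, NaCl, DTT and BSA. Reaction ran 1 h at room temperature. Residual ATP read by Kinase-Glo Plus luminescence.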

The nature of test [11]: Validation screen for small molecules that induce DNA re-replication in SW480 colon adenocarcinoma cells (AID 504364). Further: potency means the concentration at half of the fitted maximal effect. In a few lines: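 Image-based DNA content read-out: Hoechst stain 40 min, total nuclear fluorescence intensity (ex 405 nm, em 500-530 nm) after 48 h compound exposure of 250 SW480 cells/well at 37 C, 5% CO2, versus DMSO vehicle.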
Test [12] deals with Peptidyl-prolyl cis-trans isomerase NIMA-interacting 1 (Homo sapiens) (UniProt Q13526). Briefly: qHTS Validation Assay to Find Inhibitors of Pin1 (AID 504536; active means well fitted inhibition curve with a large enough effect in the polarisation, with a control signal flat, not every such curve was filed as active; the % refers to the polarisation;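 further: 0% = full Pin1 enzyme wells and -100% = no-enzyme wells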). In a few lines: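 Fluorescence polarization competition: compounds (titration) displace HiFluor-488-labeled Pin1-1b peptide from Pin1 (0.3 uM final) in pH 7.5 HEPES buffer with DTT, 10 min at room temperature; %Activity normalized to no-enzyme wells, curves fitted.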

For test [13], the target named is Phosphoglycerate kinase, glycosomal (Trypanosoma brucei brucei) (UniProt P07378). Briefly: qHTS Validation Assay to Find Inhibitors of Phosphoglycerate Kinase (AID 504547). Further: potency means the concentration at half of the fitted maximal effect. In a few lines: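 Luminescence end-point (Kinase-Glo Plus, 10 min) after a 60 min room-temperature coupled reaction. GAPDH at 100nM final supplies 1,3-BPG to PGK. Buffer: 100mM TEA pH 7.6, 5mM MgCl2, 0.01% Tween-20. Wells lacking PGK served as controls.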

Test [14] deals with phosphoglycerate mutase (Leishmania major) (UniProt Q4Q090). The experiment in a line: qHTS Validation Assay to Find Inhibitors of Phosphoglycerate Mutase (AID 504548). Further: series mostly up to about 58 µM; on the % scale 0 is the no-effect control and ±100 the full control effect. As to conditions: Potency: inhibition qHTS. The method in brief: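 Luminescent end-point read-out via Kinase-GloPlus after a 10-minute development. Reaction: 1.25nM Leishmania major PGAM with substrate and compound, 45 minutes at room temperature in TEA buffer (pH 7.6) with MgCl2 and Tween-20.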

Test [15] in a line: qHTS for Inhibitors of ATXN expression: Validation of Cytotoxic Assay (AID 588349). Further: on the % scale 0 is the no-effect control and ±100 the full control effect. In a few lines: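 Cytotoxicity counter-screen: ATP-based luminescent viability (CellTiter Glo) after 72 hr exposure of HEK293 cells to a compound titration at 37 degrees C.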
Test [16] in a line: qHTS for Inhibitors of ATXN expression: Validation (AID 588378). Further: series mostly up to about 57 µM; on the % scale 0 is the no-effect control and ±100 the full control effect; nearly all actives have a fitted effect of over 75% in size. The method in brief:
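HEK293 cells carrying ATXN2-firefly luciferase reporter, treated with compound 24 h at 37 °C. Viability read first by CellTiter-Fluor (405/525 nm), then reporter expression by Bright-Glo luminescence; controls were a known ATXN2 expression inhibitor and a luciferase inhibitor.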

Test [17] concerns the target Ubiquitin carboxyl-terminal hydrolase 1 (Homo sapiens) (UniProt O94782). The experiment in a line: Inhibitors of USP1/UAF1: Pilot qHTS (AID 504865). Further: nearly all actives have a fitted effect of over 35% in size. Further: potency means the concentration at half of the fitted maximal effect. The method in brief: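 USP1/UAF1 complex at 1 nM preincubated 15 min at room temperature with compound, then Ub-Rho substrate added at 150 nM final. Fluorescence (480/540 nm) read kinetically in 50 mM HEPES pH 7.8, 0.5 mM EDTA, 1 mM TCEP, 0.1 mg/ml BSA, 0.01% Tween-20.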

The results in this text go back to PubChem BioAssay (NCATS).

Records with an inconclusive call do not appear. Active and inactive are the calls of the source. Unless noted, the call rests on the fitted dose curve; in most records, active means well fitted curve in the direction sought with a large enough effect; inconclusive means small, poorly fitted or top-dose-only effect, or another doubt; inactive means no such curve, though single readings can be large; an effect the other way counts as inactive or inconclusive.

Thyrotropin-releasing hormone receptor (Homo sapiens), sequence (P34981 whole entry, looked up): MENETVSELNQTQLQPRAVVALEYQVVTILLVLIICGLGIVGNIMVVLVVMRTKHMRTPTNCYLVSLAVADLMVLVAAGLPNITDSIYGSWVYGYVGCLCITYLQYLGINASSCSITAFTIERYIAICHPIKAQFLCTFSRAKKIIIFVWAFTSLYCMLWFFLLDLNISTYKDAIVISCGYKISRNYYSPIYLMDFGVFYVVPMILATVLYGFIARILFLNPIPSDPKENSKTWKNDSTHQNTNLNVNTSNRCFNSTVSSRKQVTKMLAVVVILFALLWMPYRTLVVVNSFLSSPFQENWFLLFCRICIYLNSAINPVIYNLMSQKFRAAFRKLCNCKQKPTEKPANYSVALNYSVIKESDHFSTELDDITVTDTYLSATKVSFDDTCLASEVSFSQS
Ubiquitin carboxyl-terminal hydrolase 1 (Homo sapiens), sequence (O94782 whole entry, looked up): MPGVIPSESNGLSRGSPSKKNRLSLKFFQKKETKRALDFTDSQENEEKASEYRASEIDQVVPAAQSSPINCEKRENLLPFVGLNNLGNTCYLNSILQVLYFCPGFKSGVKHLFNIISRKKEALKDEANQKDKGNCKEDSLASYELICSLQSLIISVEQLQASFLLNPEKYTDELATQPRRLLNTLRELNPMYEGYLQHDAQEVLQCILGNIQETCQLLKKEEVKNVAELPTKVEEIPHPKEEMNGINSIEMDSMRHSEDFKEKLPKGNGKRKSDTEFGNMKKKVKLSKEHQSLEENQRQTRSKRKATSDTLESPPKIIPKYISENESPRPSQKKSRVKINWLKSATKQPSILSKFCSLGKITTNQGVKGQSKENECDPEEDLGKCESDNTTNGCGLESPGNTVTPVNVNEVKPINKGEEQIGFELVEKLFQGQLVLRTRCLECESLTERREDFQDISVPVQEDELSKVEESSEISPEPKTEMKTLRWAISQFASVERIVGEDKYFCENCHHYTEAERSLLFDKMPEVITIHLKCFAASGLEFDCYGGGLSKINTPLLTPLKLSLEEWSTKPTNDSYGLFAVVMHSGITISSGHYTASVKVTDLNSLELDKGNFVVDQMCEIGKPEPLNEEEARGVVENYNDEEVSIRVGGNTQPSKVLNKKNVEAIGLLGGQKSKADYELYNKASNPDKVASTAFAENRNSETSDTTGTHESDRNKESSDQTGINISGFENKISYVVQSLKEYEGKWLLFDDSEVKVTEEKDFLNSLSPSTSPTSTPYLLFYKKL
Peptidyl-prolyl cis-trans isomerase NIMA-interacting 1 (Homo sapiens), sequence (Q13526 whole entry, looked up): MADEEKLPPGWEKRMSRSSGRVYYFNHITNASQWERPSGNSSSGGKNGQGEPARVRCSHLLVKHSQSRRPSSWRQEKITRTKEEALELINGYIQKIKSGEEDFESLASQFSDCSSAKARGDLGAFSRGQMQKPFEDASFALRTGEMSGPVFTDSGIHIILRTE
phosphoglycerate mutase (Leishmania major), sequence (Q4Q090 1-553): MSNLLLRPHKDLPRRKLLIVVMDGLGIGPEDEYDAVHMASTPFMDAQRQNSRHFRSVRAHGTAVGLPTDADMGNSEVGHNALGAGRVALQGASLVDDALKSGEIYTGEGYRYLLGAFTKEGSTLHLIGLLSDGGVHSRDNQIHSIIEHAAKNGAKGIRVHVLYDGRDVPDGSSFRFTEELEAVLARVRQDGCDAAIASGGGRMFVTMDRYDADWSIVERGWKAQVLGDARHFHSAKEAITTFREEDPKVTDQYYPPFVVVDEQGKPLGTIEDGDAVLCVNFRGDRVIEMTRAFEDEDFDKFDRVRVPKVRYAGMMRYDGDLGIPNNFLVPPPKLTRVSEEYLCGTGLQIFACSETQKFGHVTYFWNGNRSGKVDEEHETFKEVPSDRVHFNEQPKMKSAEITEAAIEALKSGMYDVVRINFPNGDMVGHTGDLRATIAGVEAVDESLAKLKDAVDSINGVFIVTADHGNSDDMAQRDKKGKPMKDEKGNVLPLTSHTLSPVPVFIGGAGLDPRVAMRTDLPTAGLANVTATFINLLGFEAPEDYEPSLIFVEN
Thyrotropin receptor (Homo sapiens), sequence (P16473 whole entry, looked up): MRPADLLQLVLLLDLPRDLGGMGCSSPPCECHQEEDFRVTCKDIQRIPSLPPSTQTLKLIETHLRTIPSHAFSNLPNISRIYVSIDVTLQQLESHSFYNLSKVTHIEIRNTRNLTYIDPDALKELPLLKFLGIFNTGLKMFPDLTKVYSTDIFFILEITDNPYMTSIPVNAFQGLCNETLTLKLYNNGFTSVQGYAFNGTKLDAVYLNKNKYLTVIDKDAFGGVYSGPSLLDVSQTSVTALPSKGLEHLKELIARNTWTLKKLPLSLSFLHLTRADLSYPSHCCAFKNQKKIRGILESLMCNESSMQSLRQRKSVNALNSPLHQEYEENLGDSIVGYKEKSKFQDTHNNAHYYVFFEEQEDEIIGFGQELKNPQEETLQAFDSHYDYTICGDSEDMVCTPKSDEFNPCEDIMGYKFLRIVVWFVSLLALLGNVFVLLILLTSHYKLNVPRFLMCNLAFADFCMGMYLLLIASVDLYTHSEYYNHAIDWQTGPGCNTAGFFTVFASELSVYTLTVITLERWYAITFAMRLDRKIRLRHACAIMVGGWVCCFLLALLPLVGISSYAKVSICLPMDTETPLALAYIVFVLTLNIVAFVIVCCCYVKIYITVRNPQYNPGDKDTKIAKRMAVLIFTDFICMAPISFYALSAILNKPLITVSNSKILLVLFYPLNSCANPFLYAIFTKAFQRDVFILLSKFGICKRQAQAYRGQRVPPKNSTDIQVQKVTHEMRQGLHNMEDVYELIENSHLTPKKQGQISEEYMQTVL
Phosphoglycerate kinase, glycosomal (Trypanosoma brucei brucei), sequence (P07378 whole entry, looked up): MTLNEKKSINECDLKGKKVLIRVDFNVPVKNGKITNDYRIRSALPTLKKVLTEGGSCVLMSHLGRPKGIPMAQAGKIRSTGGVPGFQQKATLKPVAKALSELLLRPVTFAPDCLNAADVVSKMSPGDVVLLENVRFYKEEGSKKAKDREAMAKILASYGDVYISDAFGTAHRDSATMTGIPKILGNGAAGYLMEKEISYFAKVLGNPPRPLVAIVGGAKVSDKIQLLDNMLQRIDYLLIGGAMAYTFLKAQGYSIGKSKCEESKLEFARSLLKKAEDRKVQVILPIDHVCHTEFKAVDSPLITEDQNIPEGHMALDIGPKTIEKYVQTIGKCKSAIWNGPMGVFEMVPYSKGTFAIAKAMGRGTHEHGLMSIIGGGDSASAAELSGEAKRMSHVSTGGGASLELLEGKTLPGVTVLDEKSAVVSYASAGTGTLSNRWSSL
Transient receptor potential cation channel subfamily V member 1 (Homo sapiens), sequence (Q8NER1 whole entry, looked up): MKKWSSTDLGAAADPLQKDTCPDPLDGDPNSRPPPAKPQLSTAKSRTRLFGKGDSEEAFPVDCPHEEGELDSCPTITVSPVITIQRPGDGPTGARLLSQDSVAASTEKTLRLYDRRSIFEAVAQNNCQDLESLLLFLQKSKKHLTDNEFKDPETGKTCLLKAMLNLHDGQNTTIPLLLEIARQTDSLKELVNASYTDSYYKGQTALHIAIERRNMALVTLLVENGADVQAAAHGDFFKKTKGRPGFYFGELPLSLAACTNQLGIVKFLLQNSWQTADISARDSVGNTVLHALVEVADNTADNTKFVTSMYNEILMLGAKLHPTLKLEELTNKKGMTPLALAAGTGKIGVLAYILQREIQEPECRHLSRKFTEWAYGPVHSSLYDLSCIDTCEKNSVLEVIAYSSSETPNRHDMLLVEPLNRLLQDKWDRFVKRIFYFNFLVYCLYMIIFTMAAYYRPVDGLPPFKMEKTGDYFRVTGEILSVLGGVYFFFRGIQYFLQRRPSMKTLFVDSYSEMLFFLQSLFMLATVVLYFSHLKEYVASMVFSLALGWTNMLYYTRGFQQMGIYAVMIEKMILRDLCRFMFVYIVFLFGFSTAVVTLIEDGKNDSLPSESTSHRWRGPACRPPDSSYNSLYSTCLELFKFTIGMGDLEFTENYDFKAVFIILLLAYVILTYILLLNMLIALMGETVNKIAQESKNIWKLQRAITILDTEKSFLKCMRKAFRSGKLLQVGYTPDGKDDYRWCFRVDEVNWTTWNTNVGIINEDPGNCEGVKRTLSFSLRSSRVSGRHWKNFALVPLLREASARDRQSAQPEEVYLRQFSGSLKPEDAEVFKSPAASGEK
Galactokinase (Homo sapiens), sequence (P51570 whole entry, looked up): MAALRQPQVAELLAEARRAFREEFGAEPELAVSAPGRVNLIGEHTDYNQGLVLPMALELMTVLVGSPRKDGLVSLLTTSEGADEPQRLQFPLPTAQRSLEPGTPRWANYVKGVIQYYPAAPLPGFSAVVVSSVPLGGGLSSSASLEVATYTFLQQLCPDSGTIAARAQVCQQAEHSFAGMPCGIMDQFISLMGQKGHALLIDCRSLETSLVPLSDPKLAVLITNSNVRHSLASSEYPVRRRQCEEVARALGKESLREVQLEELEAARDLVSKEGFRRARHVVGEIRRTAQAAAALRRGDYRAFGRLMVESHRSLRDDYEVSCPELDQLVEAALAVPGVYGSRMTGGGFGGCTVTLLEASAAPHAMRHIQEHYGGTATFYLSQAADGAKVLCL
D(1A) dopamine receptor (Homo sapiens), sequence (P21728 whole entry, looked up): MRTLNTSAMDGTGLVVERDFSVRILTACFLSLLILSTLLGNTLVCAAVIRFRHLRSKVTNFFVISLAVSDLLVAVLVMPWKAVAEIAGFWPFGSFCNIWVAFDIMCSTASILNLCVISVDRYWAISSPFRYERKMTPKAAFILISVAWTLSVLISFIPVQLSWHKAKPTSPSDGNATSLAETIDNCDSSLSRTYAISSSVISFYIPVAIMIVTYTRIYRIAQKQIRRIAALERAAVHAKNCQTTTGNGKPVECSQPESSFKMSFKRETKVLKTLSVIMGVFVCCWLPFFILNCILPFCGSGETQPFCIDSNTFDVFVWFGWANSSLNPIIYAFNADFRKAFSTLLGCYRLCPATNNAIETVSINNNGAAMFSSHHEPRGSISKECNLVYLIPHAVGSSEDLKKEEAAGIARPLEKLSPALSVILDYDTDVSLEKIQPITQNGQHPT

Turning to `O=c1oc(Cl)c(Cl)c2ccccc12`, the result in test [1], in [2] and in test [9] was inactive. The Potency entry in test [3], in [4], in test [5], in [6], in [8] and in [10] was “inactive” throughout. Besides, the Potency entry in test [11], in test [12], in [13], in [14], in test [15] and in test [16] was “inactive” each time. The activation in test [7] was -4.69% (inactive). Also, in test [8], the viability change was -4.81%.

For the compound `O=c1cc(-c2ccccc2)[nH]c2nc(Cl)ccc12`, the outcome in test [1], in [2] and in test [9] was inactive. Besides, the Potency entry in test [3], in [4], in test [5], in [6], in [8] and in test [10] was “inactive” in each case. For the same compound, the Potency result in [13], in test [14], in [15] and in test [16] was “inactive” each time. Also, the activation in test [7] was -0.438% (inactive). Besides, in test [8], the viability change was -13.6%. Moreover, the Potency in [11] was 1.84 µM (active).

For the compound `N[C@H](C(=O)O)[C@H](O)C(=O)O`, the result in test [1], in test [2] and in [9] was inactive. Moreover, the Potency entry in test [3], in [4], in test [5], in test [6], in test [8] and in test [10] was “inactive” throughout. In addition, the Potency result in test [11], in [13], in test [14], in [17], in [15] and in [16] was “inactive” in each case. Besides, the activation in test [7] was 0.0625% (inactive). For the same compound, in test [8], the viability change worked out at 7.86%.

In the case of `CC(=O)NCCc1c[nH]c2ccc(O)cc12`, the result in [1] and in [2] was inactive. The Potency result in test [3], in [4], in test [5], in [6], in test [8] and in [10] was “inactive” each time. The Potency result in test [11], in test [12], in test [13], in test [14], in test [17] and in [15] was “inactive” throughout. Moreover, the viability change in test [8] was -0.372%.

In the case of `COc1cc(/C=C(\C#N)C(=O)c2ccc(O)c(O)c2)cc(I)c1O`, the result in [1], in test [2] and in test [9] was inactive. Also, the Potency in test [3] was 14.1 µM (active); in [4], 3.66 µM (active); in [13] it was 2.13 µM (active); in [17] it was 50.1 µM (active). For the same compound, the Potency entry in test [5], in test [6], in [8], in [11] and in test [14] was “inactive” throughout. Besides, the activation in test [7] is 53.1% (active). The viability change in test [8] is -22%.

For `NS(=O)(=O)c1cccc2c1c([N+](=O)[O-])cc1nc(O)c(O)nc12`, the result in test [1], in [2] and in [9] was inactive. Besides, the Potency entry in test [3], in [4], in [5], in test [6], in test [8] and in test [10] was “inactive” each time. For the same compound, the Potency entry in test [11], in test [13], in test [14] and in [16] was “inactive” in each case. Besides, the activation in [7] was 0.875% (inactive). In addition, the viability change in test [8] was -15.2%.

Take `NC1CCN(O)C1=O` (stereo not given): the result in [1] and in test [2] was inactive. Moreover, the Potency entry in test [3], in test [4], in test [5], in test [6], in [8] and in test [10] was “inactive” throughout. The Potency result in test [11], in test [12], in [13], in test [14], in test [15] and in [16] was “inactive” throughout. The activation in test [7] is 0.875% (inactive). In addition, in test [8], the viability change turned out to be 4.05%.
